Test results as given in PubChem BioAssay (NCATS).
Results filed as inconclusive are left out. Activity calls are given as the source filed them. The call rests on the fitted dose curve; in most records, active means well fitted curve in the direction sought with a large enough effect; inconclusive means small, poorly fitted or top-dose-only effect, or another doubt; inactive means no such curve, though single readings can be large; an effect the other way counts as inactive or inconclusive.

Experiments:
[1] = target: Protein phosphatase 1D (Homo sapiens) (UniProt O15297); test: RapidFire Mass Spectrometry qHTS Assay for Modulators of WT P53-Induced Phosphatase 1 (WIP1) (AID 1347424); further: series mostly up to about 63 µM
Protein phosphatase 1D (Homo sapiens), sequence (O15297 whole entry, looked up): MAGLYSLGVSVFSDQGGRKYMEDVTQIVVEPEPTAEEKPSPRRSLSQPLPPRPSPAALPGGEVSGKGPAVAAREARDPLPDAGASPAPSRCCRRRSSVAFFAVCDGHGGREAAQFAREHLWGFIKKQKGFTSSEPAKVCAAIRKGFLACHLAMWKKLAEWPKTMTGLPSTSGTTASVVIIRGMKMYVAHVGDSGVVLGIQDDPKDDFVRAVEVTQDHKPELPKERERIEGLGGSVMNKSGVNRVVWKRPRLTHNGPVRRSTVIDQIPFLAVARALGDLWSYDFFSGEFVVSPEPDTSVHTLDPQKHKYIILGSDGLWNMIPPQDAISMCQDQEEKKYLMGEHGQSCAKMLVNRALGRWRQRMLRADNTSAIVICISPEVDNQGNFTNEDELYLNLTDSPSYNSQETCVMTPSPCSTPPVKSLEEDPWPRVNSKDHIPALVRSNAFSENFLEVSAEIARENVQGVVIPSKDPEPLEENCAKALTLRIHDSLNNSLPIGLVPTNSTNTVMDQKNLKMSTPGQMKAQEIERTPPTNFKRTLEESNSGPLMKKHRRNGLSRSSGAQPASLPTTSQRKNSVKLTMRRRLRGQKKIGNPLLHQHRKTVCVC
How it was run: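 RapidFire MS readout of dephosphorylated VEPPL-S-QETFS product, with 1 uM isotope-labelled peptide standard. Reaction: 10 nM WIP1, 2 uM phosphopeptide substrate, 5 min, room temperature, after 1 h compound preincubation; stopped with 0.5% formic acid.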

[2] = target: Protein phosphatase 1D (Homo sapiens) (UniProt O15297); test: Rhodamine-PBP qHTS Assay for Modulators of WT P53-Induced Phosphatase 1 (WIP1) (AID 1347425)
How it was run: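 5 nM WIP1 + 10 uM Rh-PBP, 50 mM Tris pH 7.5, 30 mM MgCl2, 1 mM TCEP, 0.1 mM EGTA, BSA; cpds pinned, 1 hr RT; + 10 uM phosphopeptide; fluorescence 1-min reads x 11 min; delta = f1 - f0.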

[3] = Primary qHTS for inhibitors of La Crosse Virus (LACV) - induced cell death in SH-SY5Y cells (AID 1508616);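 further: top concentration of the series differs between compounds; higher means more rescue of cells from virus-induced death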
How it was run: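 Cytopathicity rescue screen: compounds pinned onto SH-SY5Y cells, which are then infected with LACV (MOI 0.01) and held 6 days at 37C. Percent activity is scaled between infected DMSO control and uninfected DMSO control.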

[4] = target: Calcium and integrin-binding protein 1 (Homo sapiens) (UniProt Q99828); test: Primary qHTS for Identification of Calcium Integrin Binding Protein 1 (CIB1) Competitor (AID 1508620);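 further: GST tagged CIB1 binding a fluorescein labelled alphaIIb integrin peptide tracer; top concentration of the series differs between compounds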
Calcium and integrin-binding protein 1 (Homo sapiens), sequence (Q99828 whole entry, looked up): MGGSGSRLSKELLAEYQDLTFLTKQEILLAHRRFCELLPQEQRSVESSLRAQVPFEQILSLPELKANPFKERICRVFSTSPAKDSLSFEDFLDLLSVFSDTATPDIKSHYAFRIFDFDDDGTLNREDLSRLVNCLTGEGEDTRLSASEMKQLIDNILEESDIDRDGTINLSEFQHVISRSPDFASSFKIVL
How it was run: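 Fluorescence polarization competition: GST-tagged CIB1 (1 uM final) preincubated with compound 15 min at room temperature, then FITC-labelled alphaIIb peptide (100 nM final) added. After 15 min at room temperature, polarization read at Ex 480/Em 540.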

Measured: Potency

O=C(Nc1ccc(Cl)cc1)Nc1ccc(Cl)c(Cl)c1
inactive: [1] | [2] | [3] | [4]

Cc1cccc(N(C)C(=S)Oc2ccc3c(c2)C2CCC3C2)c1 (stereo not drawn)
inactive: [1] | [2] | [3] | [4]

CC(=O)OC/C=C(C)/C=C/C=C(C)/C=C/C1=C(C)CCCC1(C)C
inactive: [1] | [2] | [3] | [4]

CC(Oc1c(Cl)cccc1Cl)C1=NCCN1 (stereo not drawn)
inactive: [1] | [2] | [3] | [4]

C[C@@]12CCC[C@H]1[C@@H]1CC[C@H]3C[C@@H](O)CC[C@]3(C)[C@H]1CC2
inactive: [1] | [2] | [3] | [4]

C1N2CN3CN1CN(C2)C3
inactive: [1] | [2] | [3] | [4]

CC1CC(=O)NN=C1c1ccc(NCC(C)(C)NCC(O)COc2cc(Cl)ccc2C#N)cc1 (stereo not drawn)
inactive: [1] | [2] | [3] | [4]

CN=C(N)NC(=O)Nc1c(C)cccc1C
inactive: [1] | [2] | [3] | [4]

O=C(O)c1ccccc1S
inactive: [1] | [2] | [3] | [4]

CCC(C(=O)NC(=O)NC(C)=O)c1ccccc1 (stereo not drawn)
inactive: [1] | [2] | [3] | [4]

CO[C@@]1(NC(=O)CSC[C@@H](N)C(=O)O)C(=O)N2C(C(=O)O)=C(CSc3nnnn3C)CS[C@@H]21
inactive: [1] | [2] | [3] | [4]

CCN(CC)CCN
inactive: [1] | [2] | [3] | [4]

C[C@@H](C1=C(CCN(C)C)Cc2ccccc21)c1ccccn1
inactive: [1] | [2] | [3] | [4]

CCOC(=O)C(=O)CCc1ccccc1
inactive: [1] | [2] | [3] | [4]

Cc1cnc(NS(=O)(=O)c2ccc(N)cc2)nc1
inactive: [1] | [2] | [3] | [4]

C=CCOc1cc(Cl)ccc1C(=O)NCCN(CC)CC
inactive: [1] | [2] | [3] | [4]

CN1CCC(=C2c3ccccc3CCc3cccnc32)CC1
inactive: [1] | [2] | [3] | [4]

CC(C(=O)O)c1ccc(/C=C2\CCCCC2=O)cc1 (stereo not drawn)
inactive: [1] | [2] | [3] | [4]

CC1(C)OC(=O)Nc2ccc(Br)cc21
inactive: [1] | [2] | [3] | [4]

CC(=O)N(CC(O)CO)c1c(I)c(C(=O)NCCO)c(I)c(C(=O)NCC(O)CO)c1I (stereo not drawn)
inactive: [1] | [2] | [3] | [4]

C#CC(C)(CC)OC(=O)c1ccccc1C(=O)O (stereo not drawn)
inactive: [1] | [2] | [3] | [4]

CC[C@@H]([C@H](C)O)n1ncn(-c2ccc(N3CCN(c4ccc(OC[C@@H]5CO[C@@](Cn6cncn6)(c6ccc(F)cc6F)C5)cc4)CC3)cc2)c1=O
inactive: [1] | [2] | [3] | [4]

O=C(NN1CCCC1)NS(=O)(=O)c1ccc(Cl)cc1
inactive: [1] | [2] | [3] | [4]

Nc1nc(=O)n([C@@H]2O[C@H](CO)[C@@H](O)[C@@H]2F)cc1I
inactive: [1] | [2] | [3] | [4]

CC(=O)/C=C/C=C1/C2CCC(C2)C1(C)C (stereo not drawn)
inactive: [1] | [2] | [3] | [4]

COCCc1ccccn1
inactive: [1] | [2] | [3] | [4]

Nc1nnnn1-c1ccccc1
inactive: [1] | [2] | [3] | [4]

Cc1cccc(C)c1NC(=O)c1ccc(N)cc1
inactive: [1] | [2] | [3] | [4]

Cc1[nH]cnc1-c1ccc(Cl)cc1
inactive: [1] | [2] | [3] | [4]

O=C1CC2(CCCC2)CC(=O)N1
inactive: [1] | [2] | [3] | [4]

CCN(CC)CC(=O)OCC(=O)[C@@]1(O)CC[C@H]2[C@@H]3CCC4=CC(=O)CC[C@]4(C)[C@H]3[C@@H](O)C[C@@]21C
inactive: [1] | [2] | [3] | [4]

CCN(CC)C(=O)C1CN2CCc3cc(OC)c(OC)cc3C2CC1OC(C)=O (stereo not drawn)
inactive: [1] | [2] | [3] | [4]

CC(C)(C)NCC(O)COc1ccccc1OCC1CCCO1 (stereo not drawn)
inactive: [1] | [2] | [3] | [4]

O=C(CCCl)NCc1ccccc1
inactive: [1] | [2] | [3] | [4]

O=C1CC[C@H](C(=O)N2CCCCC2)N1
inactive: [1] | [2] | [3] | [4]

CCCCN(CCCC)C(C(N)=O)c1ccc(OC)cc1 (stereo not drawn)
inactive: [1] | [2] | [3] | [4]

C[N+]1(C)CCC(OC(=O)C(O)(c2ccccc2)C2CCCC2)C1 (stereo not drawn)
inactive: [1] | [2] | [3] | [4]
